Assay outcomes: PubChem BioAssay, National Center for Advancing Translational Sciences (NCATS)
In the library only some 12% were active in any assay of this set; here they are far more common.
L3MBTL1 block: blocks human L3MBTL1; Q9Y468; AlphaScreen L3MBTL1–H3K9me1 peptide binding; Potency, µM (titrated, usually from 57.1 µM), without a hit: at the highest dose activity, negative = inhibition, most hits filed as inhibitors; 0.66% of 230,000 active; AID 485360; further: on the % scale 0 is the no-effect control and ±100 the full control effect; nearly all actives have a fitted effect of over 60% in size
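Read-out is AlphaScreen signal from streptavidin donor and nickel chelate acceptor beads (10 ug/mL final each) bridging L3MBTL1 (50 nM) and biotinylated K9-monomethylated H3(1-15) peptide (75 nM), after 30 min compound exposure at room temperature.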
G9a block: G9a (human) methyltransferase inhibition | Potency, µM (titrated, usually from 102 µM), for inactives: at the highest dose activity, negative = inhibition, hits mostly inhibitors | 8.8% of 350,000 active | G9a H3K9 monomethylation, AlphaScreen, 2 h | Q96KQ7; further: on the % scale 0 is the no-effect control and ±100 the full control effect; nearly all actives have a fitted effect of over 75% in size
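AlphaScreen detection with an anti-monomethyl H3K9 antibody quantified product after a 2 h room-temperature reaction containing 500 nM biotinylated H3K9 peptide, 20 µM SAM and 20 nM enzyme, which had been preincubated 15 min with compound.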
JMJD2A Tudor inh: JMJD2A Tudor domain (human) inhibition | O75164 | AlphaScreen JMJD2A-Tudor / H3K4me3 peptide binding | Potency, µM (highest dose often 114 µM), without a hit: at the highest dose activity change, negative = inhibition, hits mostly inhibitors | 4.4% of 390,000 active | AID 504339; further: on the % scale 0 is the no-effect control and ±100 the full control effect; nearly all actives have a fitted effect of over 50% in size
Sfp inh: blocks B. subtilis Sfp PPTase activity; Q9F4F7; Biochemical Sfp PPTase activity, qHTS; Potency, µM, without a hit: largest response in the series, negative = inhibition, usual class: inhibitors; 3.5% of 310,000 active; AID 1490;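 further: the enzyme is Sfp with the accession as filed and its product quenches rhodamine fluorescence; 0% = enzyme reaction without inhibitor and -100% = no enzyme wells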
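Reaction rates are the 30-min fluorescence difference (ex 525, em 598 nm) in wells containing 15 nM Sfp, 5 uM rhodamine-CoA and 12.5 uM BHQ-2-YbbR at pH 7.6 with 10 mM MgCl2.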
BAZ2B inh: inhibitors of human BAZ2B bromodomain | AID 504333 | AlphaScreen BAZ2B-H3K14Ac peptide displacement | 4.4% of 360,000 active | Potency, µM (doses to about 114 µM), without a hit: at the highest dose activity change, negative = inhibition, most hits filed as inhibitors; further: on the % scale 0 is the no-effect control and ±100 the full control effect; nearly all actives have a fitted effect of over 60% in size
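Protein-peptide AlphaScreen: BAZ2B 50 nM, b-H3K14Ac 50 nM, 1x PBS pH 7.4 + 0.01% Tween-20. Preincubation 30 min RT; cpd 30 min RT (top 110 uM); beads 20 min RT, light-protected.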
HP1b chromo inh: inhibitors of HP1-beta chromodomain binding to methylated histone tails | Potency, µM (top dose mostly 114 µM), for the others: top-dose activity change, negative = inhibition, actives largely listed as inhibitors | AlphaScreen HP1-beta / biotin-H3K9me3 peptide binding | 0.56% of 390,000 active | AID 540317; further: nearly all actives have a fitted effect of over 70% in size
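AlphaScreen: HP1-beta (50 nM) preformed 30 min with biotin-H3(1-18)K9me3 peptide (50 nM) in PBS pH 7.4, 0.01% Tween-20. Compound added for 30 min at RT, then streptavidin donor/nickel chelate acceptor beads (10 ug/mL) for 30 min.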
The depositor's hits bear a star; ? = inconclusive; . = not tested or not shown; [ ] = another dose, or the depositor's remark. The call rests on the fitted dose curve; in most records, active means well fitted curve in the direction sought with a large enough effect; inconclusive means small, poorly fitted or top-dose-only effect, or another doubt; inactive means no such curve, though single readings can be large; an effect the other way counts as inactive or inconclusive. Potency means the concentration at half of the fitted maximal effect.

SMILES | L3MBTL1 block | G9a block | JMJD2A Tudor inh | Sfp inh | BAZ2B inh | HP1b chromo inh
CCc1ccc(OCCCCN(C)Cc2ccccc2)cc1 | 4% | . | 14µM* | -9% | ? | ?
O=C(Cn1c(=O)[nH]c2sc3c(c2c1=O)CCCC3)NCC1CCCO1 (centres undefined) | . | ? | 16% | 9% | -23% | 36%
CCOC(=O)c1c(-c2ccccc2)csc1NC(=O)C1CCCO1 (centres undefined) | -9% | ? | -14% | 32µM* | 1% | -26%
CCc1cccc(CC)c1NC(=O)CCS(=O)(=O)c1ccc2c(c1)CCN2C(C)=O | . | 0%[59 µM] | -3% | . | . | 46%
Cc1ccccc1Cn1cc(NC(=O)c2nn(C)cc2Cl)cn1 | -17% | -5%[59 µM] | -18% | -9% | 3% | 19%
COc1ccccc1N=c1scc(-c2ccc3c(c2)NC(=O)CO3)n1CC1CCCO1 (centres undefined) | . | ? | ? | -3% | 45µM* | ?
CC(=O)c1c(CC(=O)O)[nH]n(-c2nc3ccccc3s2)c1=O | . | ? | 79µM* | 8% | -9% | -4%
O=C(COc1coc(CN2CCc3ccccc3C2)cc1=O)Nc1cccc([N+](=O)[O-])c1 | -8% | ? | -15% | . | -35% | 23%
Cc1cccc(C)c1Nc1c(-c2ccc(O)cc2)nc2sccn12 | . | 4µM* | 45µM* | . | 40µM* | 16µM*
Cc1ccccc1NC(=S)Nc1ccccn1 | 6% | ? | -14% | 56µM* | -16% | 34%
CN(C)c1ccc(C(CNC(=O)c2ccccc2Br)c2c[nH]c3ccccc23)cc1 (centres undefined) | ? | 10µM* | -21% | -4% | 14µM* | 24%
CC(C)c1ccc(NC(=O)C2CCCCC2C(=O)O)cc1 (centres undefined) | 3% | 25%[12.7 µM] | -2% | 19% | -6% | 40%
COCCOCC(O)CN1CCN(c2ccccc2)CC1 (centres undefined) | . | ? | 13µM* | ? | 50µM* | -26%
C=CCn1c(SCC(=O)NCc2ccco2)nnc1C1CCCCC1 | 9% | -51% | -7% | . | 5% | 21%
O=S1(=O)N=C(Sc2ccc3c(c2)OCCO3)c2ccccc21 | . | . | -26% | . | . | .
COc1ccc(C2NCCc3c2[nH]c2ccccc32)cc1CN1CCc2cc(OC)c(OC)cc2C1C (centres undefined) | . | 45µM* | -24%[11.4 µM] | -17% | ? | 4%
O=C(NCc1cccnc1)c1ccc(-c2cccc(Cl)c2Cl)o1 | -16% | . | -18% | 16µM* | 71µM* | 3%
C/C(=N\NC(=O)CSc1nc2ccccc2o1)c1ccc(O)cc1 | -2% | 16µM* | -15% | ? | -19% | 19%
CC(=O)NNC(=S)NC(=O)c1ccccc1 | 12% | 6.3µM* | 20µM* | 18µM* | 1% | 13%
Cc1cccc(N2CCN(S(=O)(=O)c3ccc4c(c3)C(C)(C)C(=O)N4C)CC2)c1C | ? | . | ? | -5% | 50µM* | -18%
CCC(=O)NC(=S)Nc1cccc(NC(=O)c2ccccc2Cl)c1 | 1% | 18µM* | -6%[11.4 µM] | -23% | -1% | -1%
CCc1nc(SCc2cc(=O)c3cc(C)ccc3[nH]2)n[nH]1 | . | 28%[59 µM] | -12% | . | 10% | 13%[57 µM]
C/C(=C\C(=O)c1ccc(C)o1)Nc1ccc(C(=O)O)cc1C | -11% | 71µM* | 28µM* | -4% | ? | -9%
COc1ccc(C(=O)NCCc2cc3ccc(C)c(C)c3[nH]c2=O)cc1OC | . | -29% | -10% | 2% | . | 20%
CC(=C\c1ccccc1)/C=C1/SC(=S)N(CCCC(=O)O)C1=O | . | 40µM* | -35% | -15% | ? | -11%
SMILES | L3MBTL1 block | G9a block | JMJD2A Tudor inh | Sfp inh | BAZ2B inh | HP1b chromo inh
CC(C)c1ccc(S(=O)(=O)/N=C2\C=C(NS(=O)(=O)c3ccccc3)C(=O)c3ccccc32)cc1 | . | 6.3µM* | 28µM* | -17% | 7.1µM* | 20µM*
CCNc1nc(NC(C)C)nc(SCCOC(=O)c2ccccc2)n1 | 12% | 3% | 11% | 12% | 12% | 93%
O=C(O)/C=C/C(=O)OC1CC2CCC1C2 (centres undefined) | -6% | -35% | -4% | 5% | -13% | 20%
Cc1ccc(Nc2nc(N3CCOCC3)c3ccccc3n2)cc1 | 10% | ? | -19% | -30% | -30% | 31%
CC(Oc1ccc(Cl)cc1Cl)C(=O)Nc1cccc(O)c1 (centres undefined) | 2% | ? | -5% | 13% | -21% | 43%
COc1ccc2nc(C)cc(SCC(=O)N/N=C/c3ccc(O)c(O)c3)c2c1 | -10% | 35µM* | -30% | -20% | ? | -5%
CC(C)(C)c1nn(-c2ccccc2)c2[nH]c(=O)c(CNc3ccc4c(c3)OCCO4)cc12 | . | 35µM* | 40µM* | 9% | 1.1µM* | ?
FC(F)(F)c1cnc(NNC(=S)Nc2cccnc2)c(Cl)c1 | . | 22µM* | -35% | -26% | -1% | -2%
CN(CC(=O)Nc1ccccc1Br)C(=O)CN1CCN(c2ccccc2Cl)CC1 | 1% | 19%[59 µM] | -10% | . | 6% | 17%
O=C(CSc1ncccn1)Nc1ncc(C(F)(F)F)cc1Cl | -6% | 20µM* | 5% | ? | -16% | 40%
CC(=O)Nc1ccc(CN2CCc3c([nH]c4ccccc34)C2c2ccccn2)cc1 (centres undefined) | -27% | ? | ? | 1% | ? | -9%
COc1cccc(NC(=O)N2CCCCCC2)c1 | . | . | -9% | -4% | -2% | 49%
O=C(CCn1c(=O)c2sccc2n(Cc2cccc(F)c2)c1=O)NCc1ccc2c(c1)OCO2 | . | 6%[59 µM] | -7% | . | 4% | 17%
COc1cc(/C=C2\COC/C(=C\c3ccc(O)c(OC)c3)C2=O)ccc1O | ? | 32µM* | ? | 8% | ? | ?
O=C(O)c1ccc2c(c1)S(=O)(=O)c1ccccc1C2=O | . | 45µM* | -18% | 1% | -32% | 39%
CC(=O)c1ccc(N=Nc2c(C)[nH]n(-c3ccccc3)c2=O)cc1 | -23% | 3.5µM* | ? | -58% | 32µM* | ?
C=CCn1c(CSCc2ccc(F)cc2)n[nH]c1=S | 2% | . | -75% | -8% | 8% | 1%
O=C(NCSc1ccncn1)c1ccccc1 | 6% | ? | 20µM* | 20µM* | ? | -25%
O=[N+]([O-])c1ccccc1/C=C/C=N/N1CCCCC1 | . | 40µM* | 18µM* | 19% | 20µM* | 50µM*
COc1ccc(C2C=C(c3ccccc3)Nc3ncnn32)cc1 (centres undefined) | 1%[11.4 µM] | ? | -9% | -14% | ? | 51%
COc1ccc(NC(=O)CSc2nnc(Cc3cccs3)n2-c2ccc(C)cc2)cc1 | . | 35µM* | ? | 6% | -7% | -2%
